Data from paper PMC4336329 (PLoS ONE, 2015).
About 14,000 (4.5%) of roughly 310,000 compounds showed an effect of 50% or more. The effect is printed as a negative number. The list comes from a sample in which strong results are over-represented; it also holds similar structures and randomly drawn compounds.

Biological target: human ether-à-go-go-related gene (hERG) potassium channel (human, UniProt Q12809)
Test: primary screen, population patch clamp on CHO cells stably expressing hERG; higher = less effect of the substance
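Note: peak tail current of the secondary pulse compared with the same well before compound.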

Chain of human ether-à-go-go-related gene (hERG) potassium channel (Q12809 whole entry, looked up): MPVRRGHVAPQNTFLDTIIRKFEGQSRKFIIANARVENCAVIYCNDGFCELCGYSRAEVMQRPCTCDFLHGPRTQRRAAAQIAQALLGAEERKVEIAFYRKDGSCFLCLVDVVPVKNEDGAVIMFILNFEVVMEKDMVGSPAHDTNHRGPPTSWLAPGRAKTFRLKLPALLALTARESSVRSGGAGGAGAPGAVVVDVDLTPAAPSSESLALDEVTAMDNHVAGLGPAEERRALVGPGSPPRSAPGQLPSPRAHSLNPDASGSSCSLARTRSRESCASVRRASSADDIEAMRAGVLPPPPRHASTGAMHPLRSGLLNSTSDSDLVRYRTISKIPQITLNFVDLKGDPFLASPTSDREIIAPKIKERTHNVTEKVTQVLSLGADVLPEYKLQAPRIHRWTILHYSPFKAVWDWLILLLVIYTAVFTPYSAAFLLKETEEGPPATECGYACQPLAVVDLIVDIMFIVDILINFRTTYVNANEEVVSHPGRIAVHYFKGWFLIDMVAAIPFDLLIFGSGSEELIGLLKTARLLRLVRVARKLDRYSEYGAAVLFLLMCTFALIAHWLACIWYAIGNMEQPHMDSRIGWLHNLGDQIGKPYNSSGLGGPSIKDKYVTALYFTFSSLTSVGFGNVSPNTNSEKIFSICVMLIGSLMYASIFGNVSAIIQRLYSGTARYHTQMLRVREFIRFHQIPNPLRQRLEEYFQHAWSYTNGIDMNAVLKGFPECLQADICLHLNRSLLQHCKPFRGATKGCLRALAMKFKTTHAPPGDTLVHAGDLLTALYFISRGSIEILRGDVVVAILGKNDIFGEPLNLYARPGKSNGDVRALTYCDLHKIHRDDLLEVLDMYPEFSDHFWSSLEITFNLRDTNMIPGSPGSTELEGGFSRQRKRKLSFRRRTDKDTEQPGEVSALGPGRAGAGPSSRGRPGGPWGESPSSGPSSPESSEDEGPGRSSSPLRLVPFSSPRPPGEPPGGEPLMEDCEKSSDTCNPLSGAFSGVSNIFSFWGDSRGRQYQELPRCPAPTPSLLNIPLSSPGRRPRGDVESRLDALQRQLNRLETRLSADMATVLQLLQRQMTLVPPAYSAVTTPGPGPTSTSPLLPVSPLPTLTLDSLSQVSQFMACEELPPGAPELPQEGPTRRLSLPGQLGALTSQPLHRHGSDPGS

Compound	hERG current change (%, negative = inhibition) at 10uM [%]
COc1ccc(-n2nnc3c(SCC(=O)N4CCCc5ccccc54)ncnc32)cc1	13.6
COc1ccc(CCNC(=O)CS(=O)Cc2nc(-c3ccccc3F)oc2C)cc1OC (stereo not shown)	13
CC1CCCC(NC(=S)NC(=O)c2cncc(Br)c2)C1C (stereo not shown)	21.7
O=C(CSc1ccc(Cl)cc1)NCc1ccncc1	-14.2
COc1cccc(C(=O)Nc2ccc3nc(N4CCOCC4)cc(C)c3c2)c1	-55
O=C(CCCCCBr)N1CCC(CC2CC(c3cccc(Br)c3)=NO2)(C(=O)NCC2CCCCC2)CC1 (stereo not shown)	-69
COc1ccc(CSc2nc(C)[nH]c2[N+](=O)[O-])cc1[N+](=O)[O-]	4.63
O=C(CSc1nc2c(c(C(F)(F)F)n1)CCc1ccccc1-2)NCc1ccccc1	6.56
COc1cccc(N2CCN(c3ccc4nnc(CCC(=O)Nc5ccccc5OC)n4n3)CC2)c1	-62.6
O=C(c1ccc([N+](=O)[O-])cc1)N1CCSC1c1cccc(Cl)c1 (stereo not shown)	-69.3
O=C(CN1CCOCC1)Nc1ccccc1-c1ccccc1	4.15
CCOc1cccc(OCCOCCN(C)Cc2ccccc2)c1	-49.3
Cc1cccc(Cl)c1NC(=O)N1CCCN(c2nc3ccc(Cl)cc3s2)CC1	-20.6
O=S(=O)(Nc1ncccn1)c1ccc(NS(=O)(=O)c2cc(Cl)ccc2Cl)cc1	31.6
CC(C)C(=O)N1CCN(c2ccc([N+](=O)[O-])cc2Cl)CC1	-30.9
CCOC(=O)Cc1csc(NC(=O)COc2ccccc2OCC)n1	-24.2
O=C(c1cccc(Br)c1)N1CCCC1	0.701
Cc1cccc2cc(CN(Cc3ccccc3)C(=O)N(C)C)c(=O)[nH]c12	-11.5
O=C(NCCN1CCN(C(=O)c2cccc(Br)c2)CC1)C(=O)NCc1ccccc1	-70
O=C(CCc1nnc(C2CCCCC2)o1)N1CCCCC1CCn1cccn1 (stereo not shown)	3.65
Cc1nc2ncccn2c1-c1csc(NCc2ccco2)n1	-51.8
COc1cc(C(c2c(C)[nH][nH]c2=O)c2c(C)[nH][nH]c2=O)ccc1OC(=O)c1cccc([N+](=O)[O-])c1	10.4

Compound	hERG current change (%, negative = inhibition) at 10uM [%]
CC(Oc1ccc(Br)cc1)C(=O)N(C)CC(=O)Nc1ccc(N2CCOCC2)cc1 (stereo not shown)	2.99
Cn1cc(CNCCCn2ncc3ccccc32)c(-c2ccccc2F)n1	-36.3
C/C(=N\NC(=O)CN1CCN(Cc2ccccc2)CC1)c1cccs1	-50.9
O=C(CCN1CCCCC1)Nc1ccc(Br)cc1	-37.9
Cc1ccc(-c2cc(C(F)(F)F)n3nc(C(=O)NCCCn4ccnc4)cc3n2)cc1C	-20.6
Nc1cc(=O)[nH]c(SCC(=O)N2CCC(Cc3ccccc3)CC2)n1	-2.88
Cc1ccc(C(=O)Nc2ccc3c(c2)nc(CCNC(=O)c2ccco2)n3C)cc1	8.06
Cn1nc(-c2ccc(Cl)cc2)c2cc(C(=O)NC3CC3)sc21	-1.54
COc1ccc(NS(=O)(=O)c2cc3c4c(c2)C(C)C(=O)N4CCC3)cc1 (stereo not shown)	10.3
O=C(c1cc(-c2ccccc2Cl)on1)N1CCN(C(=O)c2ccco2)CC1	-44.2
COc1ccc(-c2cc(C(=O)NCC3CCCO3)c3cc(C)ccc3n2)cc1 (stereo not shown)	-3.03
O=C(O)/C(=C\c1cn(-c2ccccc2)nc1-c1cccnc1)NC(=O)c1ccccc1	7.21
CCC1CCCCN1CCCNC(=O)C1CCC(CNS(=O)(=O)c2c(C)cc(C)cc2C)CC1 (stereo not shown)	-68.3
CC(C)CN(CCNC(=O)CC1Oc2ccccc2NC1=O)CC(C)C (stereo not shown)	-27.7
CCCCn1c(=O)c(C(=O)Nc2ccccc2S(N)(=O)=O)c(O)c2ccccc21	-12.3
COc1ccccc1-c1c(C)nn2c(N3CCN(c4ccccc4OC)CC3)cc(C)nc12	3.75
CC(=O)c1ccc(N2CCN(C(=O)c3cccs3)CC2)c(F)c1	-28.3
O=C(NCCCN1CCCC1=O)c1ccccc1NS(=O)(=O)c1ccc(Br)cc1	1.59
CC(=O)N1CCc2c(sc(NC(=O)C3CCN(S(=O)(=O)c4cccs4)CC3)c2C(N)=O)C1	-29.4
C[NH+](C)CCCN1c2ccccc2Sc2ccc(Cl)cc21.[Cl-]	-65.3
CCOC(=O)c1cc(C)n(-c2c(C)n(C)n(-c3ccccc3)c2=O)c1C	21.6
Cc1ccc(CN2CCCCC2C(=O)Nc2ccc(Oc3cccnc3)cc2)o1 (stereo not shown)	-19.4

Compound	hERG current change (%, negative = inhibition) at 10uM [%]
Cc1ccc2c(c1)c1c(n2CCc2ccc(C)nc2)CCN(C)C1	-15.8
Cc1c(NC(=O)C(C)OC(=O)c2ccc(Cl)nc2)c(=O)n(-c2ccccc2)n1C (stereo not shown)	-2.18
O=C(COc1ccc(Cl)cc1)Nc1ccc2oc(=O)ccc2c1	3.7
COCC(=O)N(CCc1ccc(OC)c(OC)c1)Cc1nc2ccccc2c(=O)[nH]1	-8.28
O=C(CN(Cc1ccccc1)C(=O)c1csnn1)NCc1ccccc1	8.5
CCOC(=O)N1CCN(Cc2nc(N)nc(Nc3ccc(OC)cc3)n2)CC1	-62.4
COc1nc(NC2CCCCC2)nc(N2CCCCCC2)n1	4.84
Cc1cc(C)nc(-n2nc(C)cc2NC(=O)CNC2CCCCC2)n1	-52.4
Cc1cc(C)n2nc(C(=O)OCC(=O)N3C(C)CCCC3C)nc2n1 (stereo not shown)	21.5
CC/C=C/C(=O)N1CC2(CC(c3cccc(NC(=O)CC)c3)=NO2)C[C@H]1C(N)=O (stereo partly shown)	13.6
Cc1oc(-c2cccc(F)c2)nc1CN1CCCCC1CCn1cccn1 (stereo not shown)	-73.1
C=CC[n+]1c(C)csc1Nc1cccc(Br)c1.[Br-]	-6.64
c1csc(-c2nc(NCCCN3CCOCC3)c3ccccc3n2)c1	-50.7
O=[N+]([O-])c1cc([N+](=O)[O-])c2nonc2c1Nc1ccc(O)cc1	-56.9
N#Cc1ccc(-n2c(-c3ccccc3)nnc2-c2ccccc2)cc1C#N	-15.5
CC1(C)CC(=O)N(CC(=O)NC2CCCC2)c2ccccc2S1(=O)=O	11.7
CCOC(=O)C1(Cc2cccc(OC)c2)CCN(Cc2ccon2)CC1	1.68
CC(C(=O)Nc1cccnc1)n1cc([N+](=O)[O-])cn1 (stereo not shown)	17.7
CN1C(CC(=O)Nc2ccc(Br)cc2)c2ccccc2CC1(C)C (stereo not shown)	-38.2
O=C(NCc1ccco1)c1cc(-c2ccccc2)nc2ccccc12	-16.5
Cc1ccccc1S(=O)(=O)N1CC(C(=O)O)=CC[C@H]1c1ccc(Cl)cc1	15.8
Cc1ccc(-c2nc(CS(=O)CC(=O)NC3CC3)c(C)o2)cc1 (stereo not shown)	6.39

Compound	hERG current change (%, negative = inhibition) at 10uM [%]
CC(C)(C)C(=O)N1CCN(c2ccc([N+](=O)[O-])cc2Cl)CC1	-33.2
Cc1cc(=O)oc2cc(OCC(=O)NC3CCCC3)ccc12	-67.2
O=C(c1ccc(NC2=NC3CS(=O)(=O)CC3S2)cc1)N1CCN(c2ccccc2)CC1 (stereo not shown)	20.7
CCOC(=O)c1ccc(N=Nc2c(C)c(C#N)c(O)[nH]c2=O)cc1	1.91
Cc1ccc(CNC(=O)CN(c2cccc([N+](=O)[O-])c2)S(C)(=O)=O)cc1	0.796
Cc1noc(C)c1S(=O)(=O)N1CCCC(C(=O)Nc2nccs2)C1 (stereo not shown)	-13.6
Cc1ccc(S(=O)(=O)NCCSc2ccccc2)cc1[N+](=O)[O-]	-0.246
CCN(CC(=O)Nc1cccc(S(N)(=O)=O)c1)Cc1nc2ccccc2c(=O)[nH]1	3.49
COc1ccc(NC2C=CS(=O)(=O)C2)cc1 (stereo not shown)	0.937
CCOc1ccc(CN2CCN(CCCn3cccn3)CC2CCO)cc1 (stereo not shown)	-80.1
COc1cccc(N2CCN(c3ccc4nnc(CCC(=O)N5CCN(C)CC5)n4n3)CC2)c1	-1.62
COc1ccc(NC(=O)c2ccc(Cl)nc2)cc1S(=O)(=O)N1CCOCC1	-10.5
COc1cc(OC)cc(C(=O)NCC(=O)OC2CCCCC2=O)c1 (stereo not shown)	-27.6
O=[N+]([O-])c1ccccc1C1Nc2cccc3cccc(c23)N1	11.8
Cc1nc(NC(=O)/C=C/c2ccccc2)sc1C(=O)Nc1ccccc1Cl	13.3
O=C(c1cc(-c2ccccc2Cl)nc2ccccc12)N1CCOCC1	-6.68
O=C(O)C(=O)O.OCC1CCCCN1CC(O)COC(c1ccc(F)cc1)c1ccc(F)cc1 (stereo not shown)	-71
Cc1ccc(OCC(=O)N(C)CC(=O)Nc2ccccc2Cl)c([N+](=O)[O-])n1	-16.7
CCCC(=O)N(CCN1CCOCC1)c1nc2c(OCC)cccc2s1.Cl	9.08
